From PubChem
esBAF inh – inhibitors of esBAF chromatin remodeling in mouse ES cells; Bmi1-luciferase knock-in reporter, 24 h; 100% = twice the neutral-well signal; reporter increase, % at 12.5 µM; 350,000 tested, 2% active; AID 602393; in the data active = activation above about 40%; inconclusive = no clear call, values can overlap the other calls;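 also: 0% = median of the plate's neutral control wells and 100% = double that signal; a rise in the Bmi1 reporter signal indicates esBAF inhibition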
Wnt bcat act – activates Wnt/beta-catenin signaling in a reporter cell assay. activator, plate reader. activation, % at 9.35 µM. 300,000 tested, 1.2% active; in the data active = activation above about 30%, passing the limit was not always enough; inconclusive = no clear call, values can overlap the other calls;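 also: 0% = neutral control wells and 100% = positive control wells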
A3A deaminase – human APOBEC3A DNA deaminase inhibition | AID 493011 | recombinant A3A, FAM/TAMRA ssDNA deamination fluorescence | inhibition, % at 20 µM | 330,000 tested, 0.41% active;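 active = at least 40% inhibition at 20 µM here, with at most 30% in a related deaminase screen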;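 also: plate controls were A3A with DMSO for no effect and wells lacking A3A enzyme for full effect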
Target sequence (P31941 whole entry, looked up): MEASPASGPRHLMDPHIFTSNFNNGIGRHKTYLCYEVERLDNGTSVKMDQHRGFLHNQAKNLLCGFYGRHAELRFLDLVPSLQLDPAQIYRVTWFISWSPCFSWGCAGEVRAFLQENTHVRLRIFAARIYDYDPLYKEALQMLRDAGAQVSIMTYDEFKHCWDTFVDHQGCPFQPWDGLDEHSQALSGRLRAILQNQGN
PHOSPHO1 inh – inhibitors of human PHOSPHO1 phosphatase | AID 1565 | Q8TCT1 | inhibition, % at 13.3 µM | 290,000 tested, 1.1% active | recombinant PHOSPHO1, absorbance phosphatase assay; in the data active = inhibition above about 60%
Target sequence (Q8TCT1 whole entry, looked up): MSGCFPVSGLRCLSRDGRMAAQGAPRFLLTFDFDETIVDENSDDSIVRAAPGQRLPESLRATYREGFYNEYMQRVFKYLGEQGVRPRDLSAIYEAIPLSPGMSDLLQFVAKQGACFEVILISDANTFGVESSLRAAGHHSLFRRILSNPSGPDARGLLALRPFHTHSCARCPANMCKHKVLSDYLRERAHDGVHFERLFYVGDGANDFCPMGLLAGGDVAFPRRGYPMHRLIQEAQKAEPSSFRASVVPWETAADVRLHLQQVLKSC
MITF act – activators of MITF-driven TRPM1 promoter activity in SK-MEL-5 cells. 300,000 tested, 0.75% active. SK-MEL-5 TRPM1-promoter luciferase, 24 h; % of positive control, neutral wells = 0. activation, % at 12.5 µM;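 active = mean activation of at least 80% with every replicate also reaching 80%; inconclusive = mean reaches 80% but some replicate falls short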;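 also: 0% = neutral control wells and 100% = parthenolide positive control wells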
A3G deaminase – APOBEC3G (human) deaminase inhibition | Q9HC16 | recombinant A3G, ssDNA deamination FAM/TAMRA fluorescence | inhibition, % at 20 µM | 330,000 tested, 0.28% active;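 active = inhibition of at least 40% at 20 µM, with no more than 30% in the related APOBEC3A deaminase screen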;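 also: plate controls were DMSO wells with A3G for no effect and wells lacking A3G enzyme for full effect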
Numbers without * were called inactive; u = inconclusive; x = no result given. Most compounds without a hit are left out; they make up all but 3.6% or so of the library.

SMILES	esBAF inh	Wnt bcat act	A3A deaminase	PHOSPHO1 inh	MITF act	A3G deaminase
COc1cccc(OCc2cc(C(=O)NCC3CCCCC3)no2)c1	7.8	4.1	-2.2	39.5	10.2	-3.7
O=c1c2ccccc2nc2c3ccccc3c(NCc3cccnc3)nn12	x	-1.3	3.7	45.6	2.9	-7.2
Cc1nnc(CN(C)C(=O)c2cc(COc3ccc(C)c(C)c3)on2)o1	11.0	0.3	-2.5	34.4	23.6	-6.2
O=C(CSc1ccccn1)Nc1ccc2c(c1)C(=O)c1ccccc1C2=O	x	x	x	-25.1	94.7*	x
CCCN(CC(=O)Nc1ccccc1C)C(=O)c1ccc2ccccc2n1	-0.3	-3.8	3.0	x	-11.9	-5.1
CC(=O)Nc1nc(=S)ss1	-2.6	x	-6.6	78.7*	-3.8	3.4
Cc1ccn2cc(-c3cccc(NC(=O)C(C)C)c3)nc2c1	x	-1.0	0.1	36.7	34.1	-1.3
CCOC(=O)CSc1nnc(SCCN2C(=O)c3ccccc3C2=O)s1	4.2	-1.4	-4.5	73.0*	x	-12.8
O=C(C1CC12CCCC2)N1CCC(CO)(Cc2ccccc2Cl)CC1 (stereo unspecified)	x	56.2*	-2.1	51.8	5.1	-6.4
O=c1[nH]cccc1-c1nc2ccccc2[nH]1	23.3	14.4	-3.8	24.1	18.0	-6.4
O=C(Nc1ccccc1Cl)O/N=C/c1ccc(F)cc1	x	-0.3	x	x	8.6	x
O=c1c2c3c(sc2nc2n1CCCC2)CCCC3	47.5*	x	-0.7	2.5	-1.0	-2.1
C[C@@H]1CN([C@H](C)CO)C(=O)c2cc(NC(=O)Nc3ccccc3)ccc2O[C@@H](C)CCCCO[C@H]1CN(C)C(=O)C1CCCCC1	-1.6	x	x	x	x	x
O=C(c1ccccc1)c1cc(F)c(N2CCOCC2)cc1Cl	19.8	x	-3.3	19.2	7.7	-5.9
COC(=O)c1cc2oc(C)cc2n1CC(=O)N(C)c1ccccc1	-4.2	x	-2.2	-3.3	15.8	-5.9
N#CCSc1ccc(-c2nc3ccccc3[nH]2)cn1	x	34.4*	-3.7	1.4	72.4	-4.7
CCN(CC)C(=O)CSc1nc2ccc(NC(=O)CSc3nccn3C)cc2s1	78.5*	4.5	0.7	5.3	25.0	-0.6
CSc1nc2sc3c(c2c(=O)n1C)CCCC3	44.7*	x	-1.6	-17.5	53.8	-4.0
Cc1ccc(S(=O)(=O)N(C(=O)c2ccncc2)c2ccc(OC(=O)c3ccncc3)cc2)c(C)c1	x	-1.1	-2.0	-6.6	-7.6	-8.5
CC(=O)c1ccc(NCC2COc3ccccc3O2)c([N+](=O)[O-])c1 (stereo unspecified)	72.3*	76.0*	-0.4	20.4	64.4	-5.5
COCCn1c(C)cc(/C=N/NC(=O)c2cc3ccccc3cc2O)c1C	46.7*	x	-0.8	x	13.1	-2.6
O=C(NCCO)c1ccc2nc(-c3ccco3)c(-c3ccco3)nc2c1	x	-6.1	79.3	74.1*	13.5	77.5
O=C1c2cccc3c([N+](=O)[O-])ccc(c23)C(=O)N1c1nccs1	-17.2	x	-0.1	96.9*	-58.7	-5.3
Cc1noc(C)c1NC(=O)Nc1ccc2c(c1)C(=O)N([C@@H](C)CO)C[C@H](C)[C@H](CN(C)Cc1ccc(Cl)c(Cl)c1)OCCCC[C@@H](C)O2	1.3	x	x	x	x	x
C[C@H](CO)N1C[C@H](C)[C@H](CN(C)CC2CC2)Oc2ccc(NC(=O)C3CC3)cc2CC1=O	1.4	x	x	x	x	x
SMILES	esBAF inh	Wnt bcat act	A3A deaminase	PHOSPHO1 inh	MITF act	A3G deaminase
Cc1cc(C)c(NC(=O)c2cc3c(nc4sccn43)s2)c(C)c1	-3.6	2.1	4.2	71.1*	-2.1	-4.9
C=CCSc1n[nH]c(-c2cccs2)n1	17.9	4.7	-1.8	3.3	25.8	-1.5
Cc1noc(C)c1NC(=O)Nc1ccc2c(c1)CC(=O)N([C@H](C)CO)C[C@H](C)[C@H](CN(C)C)O2	-0.7	x	x	x	x	x
CCn1c(-c2ccc3[nH]c(C)c(C)c3c2)n[nH]c1=S	9.7	-9.0	-3.3	93.5*	7.2	30.4
COc1ccc(OCc2cc(C(=O)N(C)C(C)c3ccon3)no2)c(Cl)c1 (stereo unspecified)	73.5*	18.7	-3.7	13.7	68.6	-7.0
CC(C)(C)c1ccc(NC(=S)NCc2cccs2)cc1	44.4*	x	-1.9	7.1	36.1	-1.9
Cc1ccc(Cn2ccsc2=NC(=O)COC(=O)c2ccc(O)cc2O)cc1	47.2*	6.4	-0.5	23.8	40.8	-4.0
Cc1cccc(C)c1NC(=O)N1CCN(c2nc3ccccc3s2)CC1	47.8*	1.7	-2.8	-18.4	-8.5	-11.8
COc1ccc(NC(=O)N(C)C[C@@H]2Oc3c(NC(=O)Nc4cccc5ccccc45)cccc3C(=O)N([C@H](C)CO)C[C@H]2C)cc1	5.8	x	x	x	x	x
COc1ccc2cc(C(=O)NCc3ccco3)c(=Nc3ccc(C(=O)O)cc3)oc2c1	-7.0	42.3*	-2.1	7.0	-6.6	-0.6
CC(=O)Nc1ccc(-c2cc(NC(C)=O)n(-c3ccccc3)n2)cc1	-6.8	x	-3.0	17.5	1.6	-6.9
C[C@@H]1CN([C@@H](C)CO)C(=O)c2cc(NC(=O)CCC(F)(F)F)ccc2O[C@@H]1CN(C)C(=O)NC1CCCCC1	0.8	x	x	x	x	x
O=C(NC1=C(Nc2ccc(Cl)cc2)C(=O)c2ccccc2C1=O)c1ccccc1	x	-1.7	4.6	-5.1	-70.7	0.1
c1ccc(NCc2cccnc2)cc1	-5.1	x	-3.1	19.2	12.1	-3.7
CCCCn1cnc2c(SCc3cccc(F)c3)nc(N)nc21	x	-0.2	x	x	20.3	x
COC(=O)c1[nH]c2ccc(C)cc2c1NC(=O)CN1CCN(Cc2ccccc2)CC1	8.2	x	30.4	85.4*	-8.0	12.7
C[C@@H]1CN([C@@H](C)CO)C(=O)Cc2cc(NC(=O)CCC(F)(F)F)ccc2O[C@@H]1CN(C)S(=O)(=O)c1cn(C)cn1	3.4	x	x	x	x	x
C[C@@H]1CN([C@H](C)CO)C(=O)c2ccccc2-c2ccccc2CO[C@H]1CN(C)S(=O)(=O)c1ccccc1F	-4.1	x	x	x	x	x
COC(=O)CCC(=O)OC1(C)C(=O)C=C2C=C3CCCN3C=C2C1=O (stereo unspecified)	x	-1.3	54.2	4.5	0.3	42.8
Cc1ccc(NS(=O)(=O)c2ccc(C)c(C(=O)N3CCOCC3)c2)cc1	x	-0.1	-0.7	17.8	10.9	12.0
Cc1c(C(=O)Nc2nnc(C3CC3)s2)oc2c(Cl)cccc12	x	2.2	2.7	x	-17.7	9.3
Cc1nc2nc(-c3cccs3)[nH]c2cc1Br	27.1	65.7*	-1.3	x	x	-6.7
COc1ccc(NC(=O)Nc2cccc3c2O[C@H](CN(C)C(=O)Nc2ccc(C(F)(F)F)cc2)[C@@H](C)CN([C@@H](C)CO)C3=O)cc1	-1.9	x	x	x	x	x
O=C(C[C@H]1CC[C@@H]2[C@H](COC[C@H](O)CN2Cc2cc(F)cc(F)c2)O1)NC1CCCC1	2.2	x	x	x	x	x
CCOC(=O)c1c(-c2ccccc2)csc1NC(=O)C1CCCO1 (stereo unspecified)	-6.0	-8.2	-1.5	72.0*	-3.8	35.0
Cc1ccc(Nc2nnc(-c3ccccc3N)o2)cc1C	x	36.5*	-0.7	38.3	x	-7.5
Cc1nnc(SCC(=O)N2CCN(Cc3ccccc3)CC2)s1	-1.6	0.6	-1.0	14.0	0.5	-2.6
O=C(Nc1ccc(F)cc1)c1cc2ccccc2o1	46.6*	15.5	0.1	13.0	44.8	1.0
CC(C)C#Cc1ccc2c(c1)O[C@@H](CN(C)C(=O)c1ccccn1)[C@H](C)CN([C@@H](C)CO)S2(=O)=O	2.3	x	x	x	x	x
